These results are taken from PubChem BioAssay AID977622 (Broad Institute, 2014).

A short description of assay [1]: wild-type E. coli growth inhibition versus h38 humanized strain – h38 mutant RFP, wild-type GFP, cherry-pick, dose response (AID 977622). As to conditions: activity change: E. coli mixed culture, total growth OD600 at 50 uM, at 50 µM.
Assay [2] deals with E. coli h38 humanized mutant ribosome RFP fluorescence, mixed culture, 24 h. The assay is described as above. As to conditions: h38 mutant RFP at 50 uM; at 50 µM.

Each structure is given as a SMILES string. Out of some 1,900 compounds screened, fewer than 10 were called active. Not shown: some 39% with an inconclusive outcome.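 How the source made its calls: active means Green signal of the normal strain falls at least twice as much as red signal of the resistant mutant, with overall culture growth loss under a set limit; inconclusive means no clear call, values can overlap the other calls; inactive means the rest.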 The list is a sample of the results.

For `Cc1cc(C)nc(SCCC(=O)Nc2ccccc2Cl)n1`, the call in assay [1] was inactive. The activity change in assay [2] came to 4.04%.
On to `C=CCNc1ccc2c(c1)OC[C@H](CC(C)C)NS2(=O)=O`, for which the results for the activity change in assay [1] and in assay [2] were -16.5% and -12.1%, respectively. Besides, the compound was called inactive in assay [1].
Take `CCCCCCCNC(=O)c1ccc(N2CCC3(CC2)OCCO3)c([N+](=O)[O-])c1`: in assay [1], the activity change was -71.7% and the compound was classed as inactive. Besides, the activity change in assay [2] is 33.2%.
Taken in the same sequence, the figures for `CCn1nc(C)cc1C(=O)N1CCCC(C(=O)c2ccc3ccccc3c2)C1` (centres undefined) were -3.63%, “inactive” and 3.47%.
Take `CSc1ccccc1C(=O)NCCc1ccc(S(=O)(=O)N2CCCCC2)cc1`: in assay [1], the activity change is -6.73% and the call was inactive.
Take `CCOc1ncccc1C(=O)OCC(=O)NCCCc1ccccc1`: the activity change was -34.2% in assay [1] and 13.1% in assay [2]. In assay [1], the call was inactive.
For `Cn1cc(CN2CCCC(C(=O)Nc3cccc(-c4cc5ccccc5[nH]4)c3)C2)cn1` (centres undefined), in assay [1], the activity change was -25.9% and the compound was called inactive. Besides, the activity change in assay [2] is -29%.
Taken in the same sequence, the figures for `COc1ccccc1CC(=O)NCCCc1ccccc1` were 0.195%, “inactive” and 28.9%.
With `CN1C(=O)c2cc(NC(=O)c3cccc(F)c3)ccc2OC[C@H]2O[C@@H](CC(=O)NCC3CCCCC3)CC[C@@H]21`, in assay [1], the activity change is -45.8% and the call was inactive. In addition, in assay [2], the activity change was -19.3%.
Taken in the same sequence, the figures for `C[C@H](CO)N1C[C@H](C)[C@H](CN(C)C(=O)Nc2ccc(F)cc2)Oc2c(NC(=O)Nc3ccccc3)cccc2C1=O` were -24.1%, “inactive” and 16.4%.
Taken in the same sequence, the figures for `O=C(Nc1c(S(=O)(=O)c2ccc(Cl)cc2)csc1Br)c1ccccc1Cl` were 9.68%, “inactive” and 8.46%.
In the case of `O=C(CCc1nc2ccccc2s1)OCC(=O)c1ccccc1`, in assay [1], the activity change was 6.3% and the outcome was inactive. Also, the activity change in assay [2] is -0.655%.
For the compound `Cc1ccc2nc(N(CCN(C)C)C(=O)C3CCN(S(=O)(=O)c4cccs4)CC3)sc2c1`, in assay [1], the activity change is -21.5% and the outcome was inactive.
With `Cc1cccc(-c2ccc([C@@H]3[C@@H](CO)N4CCCCN(S(=O)(=O)c5ccccc5C)C[C@@H]34)cc2)c1`, in assay [1], the activity change was -8.54% and the call was inactive. In assay [2], the activity change was 21%.
Turning to `COc1ccc(C#Cc2ccc([C@H]3[C@@H](CO)N4CCCCN(C(=O)Nc5cccc(F)c5)C[C@H]34)cc2)cc1`, the results for the activity change in assay [1] and in assay [2] were -17.6% and 73.7%, respectively. In addition, in assay [1], the call was inactive.
Taken in the same sequence, the figures for `Cc1cc(C)n(CC(O)COc2ccc3ccccc3c2)n1` (centres undefined) were 4.91%, 10.9% and “inactive”.
As for `N#Cc1nc(COc2cccc(Cl)c2)oc1N1CCCC1`, in assay [1], the activity change was -6.55% and the outcome was inactive.
For `COc1ccc(CC(=O)NCc2csc(-c3cccs3)n2)cc1OC`, in assay [1], the activity change is -8.86% and the outcome was inactive. The activity change in assay [2] is -8.02%.
Taken in the same sequence, the figures for `Cc1ccc(-n2c(SCC(N)=O)nnc2-c2cnccn2)cc1` were -6.07%, “inactive” and -24.8%.
On to `COc1ccc(C)c2sc(N(CCN(C)C)C(=O)c3ccc(S(=O)(=O)N(C)c4ccccc4)cc3)nc12`, for which the activity change is -16.8% in assay [1] and 11% in assay [2]. Moreover, the call in assay [1] was inactive.
Taken in the same sequence, the figures for `CCCc1nc2ccc(Br)cn2c1Cc1cccc(Cl)c1` were -8.44%, 4.58% and “inactive”.
Taken in the same sequence, the figures for `CS(=O)(=O)c1ccc(Cl)c(NC(=O)COC(=O)c2c(Cl)cccc2Cl)c1` were -7.03%, -3.81% and “inactive”.
Taken in the same sequence, the figures for `COc1ccc(Cc2c(-c3cccc(Cl)c3)nc3ccc(Cl)cn23)c(C)c1` were -9.93%, 1.24% and “inactive”.
In the case of `OC1CCN(c2c3c(nc4cc(-c5cccc(F)c5)nn24)CCCC3)CC1`, the values for the activity change in assay [1] and in assay [2] were -19% and -5.04%, respectively. Moreover, in assay [1], the compound was called inactive.
Taken in the same sequence, the figures for `CN(Cc1ccccc1NS(=O)(=O)c1ccc(Cl)cc1)C1CCCCC1` were 4.68%, 25.7% and “inactive”.
Turning to `O=C1c2ccccc2CSc2c(O)cccc21`, in assay [1], the activity change was -41.7% and the call was inactive. Further, the activity change in assay [2] is -51.2%.
On to `CCN(CC)CCNC(=O)c1cc2cc3ccc(OC)cc3nc2o1`, for which the figures for the activity change in assay [1] and in assay [2] were -17.2% and -1.99%, respectively. For the same compound, the compound was classed as inactive in assay [1].
`C[C@H](CO)N1C[C@H](C)[C@@H](CN(C)C(=O)CCCN(C)C)OCCCC[C@H](C)Oc2ccc(NC(=O)Nc3cccc4ccccc34)cc2C1=O`: in assay [1], the activity change stood at 1.54% and the compound was classed as inactive. Further, the activity change in assay [2] is -2.48%.
For `COc1ccccc1NC(=O)COC(=O)Cc1c[nH]c2ccccc12`, the results for the activity change in assay [1] and in assay [2] were -29.2% and -34.7%, respectively. The outcome in assay [1] was inactive.
Taken in the same sequence, the figures for `NC(=O)c1ccsc1NC(=O)COC(=O)Cc1ccc(F)cc1` were -13.5%, -23.2% and “inactive”.
Regarding `COc1cccc(C(=O)Nc2nnc(S(=O)(=O)N(C)Cc3ccccc3)s2)c1`, the activity change in assay [1] was -30.6%; in assay [2], -13.1%. Moreover, in assay [1], the compound was called inactive.
Taken in the same sequence, the figures for `Cc1noc(C)c1NC(=O)Nc1ccc2c(c1)C(=O)N([C@H](C)CO)C[C@@H](C)[C@@H](CN(C)C(=O)Nc1ccc3c(c1)OCO3)OCCCC[C@@H](C)O2` were -6.3%, -16.3% and “inactive”.
Taken in the same sequence, the figures for `CC(NC(=O)c1c(N)[nH]c(C(=O)c2ccccc2)c1-c1ccccc1Br)c1cccc2ccccc12` (centres undefined) were -15.6%, 41.2% and “inactive”.
In the case of `COC(=O)CN1C(=S)N(c2ccc(F)cc2)C(=O)C1CC(=O)Nc1ccc(F)cc1` (centres undefined), the activity change is -1.47% in assay [1] and -5.83% in assay [2]. The call in assay [1] was inactive.
In the case of `COc1cc(OC)cc(C(=O)N[C@H](C(=O)OCC(=O)Nc2ccc(F)c(F)c2F)C(C)C)c1`, in assay [1], the activity change is -1.83% and the result was inactive. Moreover, the activity change in assay [2] is -9.06%.
Turning to `O=C(NCc1ccccc1)c1ccc(-c2cn[nH]c2)c2ccoc12`, in assay [1], the activity change was -21.8% and the compound was classed as inactive. Further, the activity change in assay [2] is -23.8%.
Turning to `CCC(=O)Nc1nc2c(OC)ccc(OC)c2s1`, the compound was classed as inactive in assay [1]. Besides, the activity change in assay [2] is -14.1%.
`O=C(Nc1cccc(Cl)c1)N1C[C@@H]2[C@H](c3ccccc31)[C@@H](CO)N2C(=O)c1cccnc1`: in assay [1], the activity change stood at 7.11% and the result was inactive. Also, the activity change in assay [2] stood at 2.16%.
